Source: PubChem BioAssay
HIF activator: HIF pathway transcriptional activation. activation, % at 7.5 µM (by protocol). 300,000 compounds, 0.32% hits. U2OS HRE-luciferase reporter, luminescence; normalized: DMSO 0%, desferrioxamine 100%;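 active means mean activation of at least 10% of the iron chelator positive control signal, with at least half of replicates also reaching 10%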
proKLK7 act: activates the human kallikrein-7 zymogen; P49862; purified proKLK7, EDANS-DABCYL substrate fluorescence; 100% is mature enzyme control, 0% vehicle; activation, % at 7 µM; 370,000 compounds, 0.9% hits; AID 652039;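 active means activation above the mean of all tested compounds plus 3 SD, computed per campaign excluding outliers beyond control limits, cut at about 13% in these data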
GC-B act: GC-B (human) receptor activation. P20594. HEK293-GC-B cells, CNP EC30, cGMP TR-FRET; 0% at EC30 CNP, 100% saturating CNP. activation, % at 10 µM. 370,000 compounds, 0.11% hits. AID 1920062;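 active means activation at 10 µM reaching about 35% in either raw or pattern-adjusted values, limit read from the data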
NPR1 activator: GC-A (human) enzyme activation; P16066; 370,000 compounds, 0.14% hits; HEK293 GC-A cells, cGMP TR-FRET, EC30 ANP; 0% at EC30 ANP, 100% saturating ANP; activation, % at 10 µM; AID 1671463; in the data active means activation above about 40%
KLK7 act conf: proKLK7 activation, confirmation | shares compounds with proKLK7 act | purified proKLK7, EDANS-DABCYL substrate fluorescence; scaled: vehicle 0, mature enzyme 100 | activation, % at 7 µM | 3,200 compounds, 68% hits;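 active means activation, as change over the incubation, above the mean of all tested compounds plus 3 SD, cut at about 13% in these data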
EDANS-DABCYL int: fluorescence interference counter-screen for KLK7 activators; shares compounds with proKLK7 act; EDANS-DABCYL substrate fluorescence interference, no enzyme, 4 h; solvent 0%, active enzyme control 100%; activation, % at 7 µM; 3,200 compounds, 80% hits; AID 686952;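 active means activation above the all-compound mean plus 3 SD, ignoring values outside control-based bounds, cut at about 4.8% in these data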;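 further: value is the 4 h activation minus the activation read at time zero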
EDANS interf: optically interferes with EDANS-DABCYL fluorescence, kallikrein-7 activator counter-screen | EC50, µM | EDANS-DABCYL peptide fluorescence interference, no enzyme | 250 compounds, 20% hits | shares compounds with proKLK7 act | AID 720493;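 active means compounds that raise the fluorescence signal in this interference counterscreen, with EC50 at or below 10 µM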;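 further: intact quenched peptide substrate alone read at 355 nm excitation and 520 nm emission; signal is fluorescence gain from T0 to T4 after four hours at room temperature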
Numbers stand for hits. A selection: hits, their analogues and other compounds. The true share with any hit is near 1.3%.

How did CC(C)=CCn1c2ccc(NC(=O)Nc3cccnc3)cc2c(=O)n1C do in these assays?
proKLK7 act: 21; GC-B act: inactive; NPR1 activator: inactive; KLK7 act conf: inactive; EDANS-DABCYL int: 9.4

Results for Cc1onc(-c2ccccc2)c1C(=O)Nc1ccc(S(=O)(=O)N2CCCCC2)cc1 ?
proKLK7 act: inactive; GC-B act: inactive; NPR1 activator: inactive

What do the screens show for `CC(=O)Nc1nc(NCc2ccccc2Cl)n(-c2ccccc2)n1`?
HIF activator: inactive; proKLK7 act: inactive; GC-B act: inactive; NPR1 activator: inactive

What do the screens show for `COc1ccc(-c2oc3c4c2C(=O)OCCOC4CCC3)cc1` (stereo not given)?
proKLK7 act: 14.9; GC-B act: inactive; NPR1 activator: inactive; KLK7 act conf: inactive; EDANS-DABCYL int: 7.8

How did O=S1(=O)c2ccc(Br)cc2OC[C@H](Cc2ccccc2)N1Cc1cn(CCC2OCCO2)nn1 do in these assays?
proKLK7 act: inactive; GC-B act: inactive; NPR1 activator: inactive

What do the screens show for `COc1cc(NC(=O)c2ccc3c(c2)S(=O)(=O)N=C2CCCCCN23)cc(OC)c1`?
HIF activator: inactive; proKLK7 act: 15.2; GC-B act: inactive; NPR1 activator: inactive; KLK7 act conf: inactive; EDANS-DABCYL int: inactive

What do the screens show for `CCN(CC)CCN1C(=O)c2ccccc2NC1c1ccc(Br)cc1` (stereo not given)?
HIF activator: inactive; proKLK7 act: 60.8; GC-B act: inactive; NPR1 activator: inactive; KLK7 act conf: inactive; EDANS-DABCYL int: 23.2

What do the screens show for `Cc1cccc(CNC(=O)c2ccc3c(c2)N(C)CCS3)c1`?
HIF activator: inactive; proKLK7 act: 17.9; GC-B act: inactive; NPR1 activator: inactive; KLK7 act conf: inactive; EDANS-DABCYL int: inactive

How did CC(C)N(C(=O)[C@H]1C[C@H](CC(=O)NCCC2=CCCCC2)C(=O)N2CCc3c([nH]c4cc(-c5ccco5)ccc34)[C@]12C)C(C)C do in these assays?
proKLK7 act: inactive; GC-B act: inactive; NPR1 activator: inactive

What do the screens show for `Cc1ccccc1NC(=O)CSc1ccc(-c2ccccn2)nn1`?
HIF activator: inactive; proKLK7 act: inactive; GC-B act: inactive; NPR1 activator: inactive

How did Cc1cc(C)c2c(N)c3ccccc3nc2n1 do in these assays?
HIF activator: 19.8; proKLK7 act: 15.7; GC-B act: inactive; NPR1 activator: inactive; KLK7 act conf: 69.5; EDANS-DABCYL int: 76.5

How did COc1ccc(N2CCN(C(=O)c3cc4c(s3)-c3ccccc3OC4)CC2)cc1 do in these assays?
HIF activator: inactive; proKLK7 act: inactive; GC-B act: inactive; NPR1 activator: inactive

How did c1nc2nc3c(c(N4CCCC4)n2n1)CCCC3 do in these assays?
proKLK7 act: inactive; GC-B act: inactive; NPR1 activator: inactive

How did COc1ccc(C2Nc3ccccc3C(=O)N2NC(=O)c2ccccc2)cc1OC (stereo not given) do in these assays?
HIF activator: inactive; proKLK7 act: inactive; GC-B act: inactive; NPR1 activator: inactive

How did CCN(CC)C(=O)COc1ccc2c(c1)C(=O)CC(C)(C)O2 do in these assays?
HIF activator: inactive; proKLK7 act: 47.3; GC-B act: inactive; NPR1 activator: inactive; KLK7 act conf: 39.9; EDANS-DABCYL int: 71.0

What do the screens show for `O=C(c1cccn2c(=O)c3cc(Cl)ccc3nc12)N1CCOCC1`?
HIF activator: inactive; proKLK7 act: 52.2; GC-B act: inactive; NPR1 activator: inactive; KLK7 act conf: 64.9; EDANS-DABCYL int: 73.3

Results for CCn1c(=O)c2cc(C(=O)N3CCN(C)CC3)sc2c2ccccc21 ?
HIF activator: inactive; proKLK7 act: 27.6; GC-B act: inactive; NPR1 activator: inactive; KLK7 act conf: inactive; EDANS-DABCYL int: 8.0

What do the screens show for `O=C(OCc1cn(Cc2ccc(Cl)cc2)nn1)N1CCCC1`?
proKLK7 act: inactive; GC-B act: inactive; NPR1 activator: inactive

What do the screens show for `Cc1ccc2nc(-c3ccc(SCC(=O)O)nc3)[nH]c2c1`?
HIF activator: inactive; proKLK7 act: 16.2; GC-B act: inactive; NPR1 activator: inactive; KLK7 act conf: 22.7; EDANS-DABCYL int: 27.0

What do the screens show for `CCn1cnc2c1c(=O)n(Cc1nnc3n1-c1ccccc1SC3)c(=O)n2Cc1ccccc1`?
HIF activator: inactive; proKLK7 act: inactive; GC-B act: inactive; NPR1 activator: inactive

How did CCOc1ccc(-n2c(SCC(=O)Nc3ccc4c(c3)c3ccccc3n4CC)nnc2-c2cccnc2)cc1 do in these assays?
proKLK7 act: inactive; GC-B act: inactive; NPR1 activator: inactive

How did CCN1C(=O)c2cccc3c(S(=O)(=O)NCc4cccnc4)ccc1c23 do in these assays?
HIF activator: inactive; proKLK7 act: 53.5; GC-B act: inactive; NPR1 activator: inactive; KLK7 act conf: 71.2; EDANS-DABCYL int: 78.2

Results for c1ccc2c(c1)NC1(CCCC1)n1c-2nc2ccccc21 ?
HIF activator: inactive; proKLK7 act: 82; GC-B act: inactive; NPR1 activator: inactive; KLK7 act conf: 61; EDANS-DABCYL int: 66

What do the screens show for `CCC(=O)Nc1c(OC(=O)CC)ccc2c(C)cc(=O)oc12`?
HIF activator: inactive; proKLK7 act: 273.1; GC-B act: inactive; NPR1 activator: inactive; KLK7 act conf: 256.2; EDANS-DABCYL int: 253.6

How did CCOC(=O)CCc1c(C)c2ccc3c(c2oc1=O)CN(CCCO)CO3 do in these assays?
HIF activator: inactive; proKLK7 act: 52.3; GC-B act: inactive; NPR1 activator: inactive; KLK7 act conf: 71.2; EDANS-DABCYL int: 75.3

How did CCN(C(=O)Cn1nnc(-c2ccncc2)n1)c1ccccc1 do in these assays?
proKLK7 act: inactive; GC-B act: inactive; NPR1 activator: inactive

How did CCCCn1nc2cc(C(=O)NCc3ccco3)ccc2c1OCC do in these assays?
HIF activator: inactive; proKLK7 act: inactive; GC-B act: inactive; NPR1 activator: inactive

How did CCCCNC(=O)C[C@H]1C[C@@]2(C(=O)OC)C(=C[C@H](COCc3ccccc3)O[C@@H]2C)N(Cc2cccc3ccccc23)C1=O do in these assays?
proKLK7 act: inactive; GC-B act: inactive; NPR1 activator: inactive

How did Cc1ccc(-c2cc(C(=O)O)c3sc(N4CCCCC4)nc3n2)cc1 do in these assays?
HIF activator: inactive; proKLK7 act: 24.5; GC-B act: inactive; NPR1 activator: inactive; KLK7 act conf: 18.8; EDANS-DABCYL int: 22.7

What do the screens show for `CC(C)(C)c1ccc(Oc2ccc(NC(=O)c3cccs3)cn2)cc1`?
HIF activator: inactive; proKLK7 act: inactive; GC-B act: inactive; NPR1 activator: inactive

What do the screens show for `CCCCC(=O)NC(c1ccc(OC)cc1)c1ccc2cccnc2c1O` (stereo not given)?
proKLK7 act: inactive; GC-B act: inactive; NPR1 activator: inactive
